This passage reports composite z-score results from PubChem BioAssay.

The target in the experiment is Dickkopf-related protein 1 (Homo sapiens) (UniProt O94907). As to the kind of experiment: small molecules binding DKK1 protein – biochemical, small-molecule microarray, 635 nm fluorescence scan, primary screen (AID 1106).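 Further: score merges emission near 667 nm with signal to noise over three replicate slides.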 The note with it: higher = more signal.
Chain of Dickkopf-related protein 1 (Homo sapiens) (O94907 whole entry, looked up): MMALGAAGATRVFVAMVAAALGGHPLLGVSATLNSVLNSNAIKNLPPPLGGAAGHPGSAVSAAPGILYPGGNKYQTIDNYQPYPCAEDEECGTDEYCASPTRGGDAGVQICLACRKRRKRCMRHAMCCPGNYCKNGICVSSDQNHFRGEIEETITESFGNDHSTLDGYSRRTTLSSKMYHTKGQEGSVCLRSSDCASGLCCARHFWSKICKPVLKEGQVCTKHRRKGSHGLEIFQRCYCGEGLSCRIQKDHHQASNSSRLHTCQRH
As for `COCCOC(=O)N1C(=O)[C@@]2(c3cc(C#CC4=CCCCC4)ccc31)[C@H](C(N)=O)[C@H]1C(=O)O[C@H](c3ccccc3)[C@H](c3ccccc3)N1[C@@H]2c1ccccc1OCCO`, the composite z-score is 0.707.

`O=C1NC(=O)C2C1C=CC(C(O)c1ccco1)N2Nc1ccccn1` (stereo unspecified) showed a composite z-score of -0.172.

Compound `CCCCN1CC=CC23O[C@@H]4/C=C\CCC(C)OC(=O)C4[C@H]2C(=O)N(C(CO)C(C)C)[C@@H]3C1=O` (stereo partly specified) yielded a composite z-score of 0.125.

Compound `CC=CC(O)C1C=CC2C(=O)N(c3ccccc3)C(=O)C2N1Nc1ccccc1F` (stereo unspecified) yielded a composite z-score of 0.0324.

Compound `COc1ccccc1CN1C(=O)c2ccccc2[C@](Cc2ccccc2I)(C(=O)NCC(F)(F)F)[C@@H]1c1ccc(CO)cc1` registered a composite z-score of -0.532.

In turn, `O=C1NC(=O)C2C1C=CC(C(O)c1c(F)cccc1Cl)N2Nc1ccc(Cl)cc1Cl` (stereo unspecified) registered a composite z-score of -0.367.

Consider `COC(=O)[C@@]1(Cc2ccccc2)[C@H]2c3cc(C(=O)N(C)C)n(CCc4ccc(O)c(OC)c4)c3C[C@H]2CN1C(=O)c1ccccc1`, for which the composite z-score is 0.358.

`CCCNC(=O)[C@@H]1c2ccccc2C(=O)N(C(C)C)[C@H]1c1ccc(CO)cc1` yielded a composite z-score of -0.375.

Turning to `[N-]=[N+]=Nc1ccccc1[C@H]1OC(c2ccc(OCCCO)cc2)=N[C@@]1(Cc1ccccc1)C(=O)N1CCCCC1`, the composite z-score was determined as 1.18.

In turn, `C=CCC(OC(C)=O)[C@@H]1[C@@H](N(Cc2cccc3ccccc23)C(=O)Cc2ccc(F)cc2)c2cc(OCCCO)ccc2N1C(=O)c1ccc2ccccc2n1` (stereo partly specified) displayed a composite z-score of -0.305.

As to `C[N+](C)(C)CCCC[C@@H]1NC(=O)[C@H]2C[C@@H](C(=O)NCCCCCCN)[C@@H](c3ccc(O)cc3)N2C1=O`, the composite z-score stood at 0.0717.

Compound `C=C(CCCC)/C(=C/C[C@@H](OC(=O)c1ccncc1)c1ccccc1OCCO)c1cnc2ccccc2c1` returned a composite z-score of 0.736.

Regarding `O=C1c2ccccc2[C@](Cc2ccccc2I)(C(=O)NCC(F)(F)F)[C@H](c2ccc(CO)cc2)N1C1CCCCC1`, the composite z-score was -0.239.

The compound `CC(C)N1C(=O)C[C@@](C(=O)NCCCN(C)C)(c2ccc([N+](=O)[O-])cc2)[C@H]1c1ccc(CO)cc1` gave a composite z-score of -0.197.

As to `C=C[C@@H](COC(C)=O)N(C(=O)OC(C)(C)C)S(=O)(=O)c1ccc(Br)cc1`, the composite z-score is 2.14.

As to `CC1CC/C=C\[C@H]2OC34C=CCN(c5ccc(Cl)cc5)C(=O)[C@H]3N(CCCCCO)C(=O)[C@]4(C)C2C(=O)O1` (stereo partly specified), the composite z-score was -1.98.

In the case of `O=C1O[C@H](c2ccccc2)[C@H](c2ccccc2)N2[C@H]1[C@@H](C(=O)Nc1nc3ccccc3s1)[C@]1(C(=O)Nc3ccc(C#CCCO)cc31)[C@H]2c1ccc(O)cc1`, the composite z-score came out at 0.198.

`COCCOC(=O)N1C(=O)[C@@]2(c3cc(C#CC4(O)CCCCCC4)ccc31)[C@H](c1ccc(O)cc1)N1[C@H](c3ccccc3)[C@H](c3ccccc3)OC(=O)[C@H]1[C@@H]2C(=O)NC[C@H](O)c1ccccc1` yielded a composite z-score of 1.08.

In turn, `O=C1O[C@@H](c2ccccc2)[C@@H](c2ccccc2)N2[C@@H](c3ccccc3OCCO)[C@]3(C(=O)Nc4ccc(C#CCCO)cc43)[C@@H](C(=O)N3CCCCCCC3)[C@H]12` registered a composite z-score of 2.69.

For `COc1ccc([Si](C)(C)[C@@H]2[C@@H](CCO)O[C@]3(C(=O)N(Cc4ccc(N5CCCCC5=O)cc4)c4ccccc43)[C@H]2C)cc1`, the composite z-score is 0.562.

The compound `O=C(NCC(F)(F)F)[C@@H]1c2ccccc2C(=O)N(Cc2cc(F)cc(C(F)(F)F)c2)[C@H]1c1ccc(CO)cc1` showed a composite z-score of -1.39.

Take `Cc1ccccc1C(O)C1C=CC2C(=O)N(C)C(=O)C2N1N(c1ccccc1)c1ccccc1` (stereo unspecified): the composite z-score was determined as 0.119.

For the compound `O=C(CS)NCCCCCCNC(=O)[C@H]1C[C@H]2C(=O)N[C@@H](Cc3ccccc3)C(=O)N2[C@H]1c1ccc(O)cc1`, the composite z-score is 0.75.

In the case of `C=CCN1Cc2ccccc2[C@H]2OC(c3ccc(OCCCO)cc3)=N[C@@]2(CC=C)C1=O`, the composite z-score was 1.67.

For `CO[C@]12C=C(Br)[C@@H](C[C@@H]1c1cccc(C)c1)[C@@]1(CO1)C2=O`, the composite z-score is 0.0254.

In turn, `C=CC[C@]1(C(=O)O)COC(c2ccc(OCCCO)cc2)=N1` had a composite z-score of 0.117.

On to `CCOC(=O)[C@H]1[C@@H]2C(=O)N3CCC[C@H]3[C@H](O[Si](C(C)C)(C(C)C)C(C)C)[C@H]2C=C2CCN(S(=O)(=O)c3ccc(C)cc3)C[C@H]21`, for which the composite z-score was determined as 0.593.

Consider `CN(C)CCCCNC(=O)[C@@H]1C[C@@H]2C(=O)N[C@@H](Cc3ccccc3)C(=O)N2[C@@H]1c1cccc(OCCO)c1`, for which the composite z-score was determined as 1.28.

Compound `C=C(C)C1CCC(C(O)C2C=CC3C(=O)N(C)C(=O)C3N2N2CCCCC2)CC1` (stereo unspecified) gave a composite z-score of 0.986.

For `CN1C(=O)C2C=CC(C(O)c3ccccn3)N(N(c3ccccc3)c3ccccc3)C2C1=O` (stereo unspecified), the composite z-score was -0.0644.

In turn, `CN(C)CCCNC(=O)[C@@]1(C)c2ccccc2C(=O)N(Cc2ccccc2)[C@H]1c1ccc(CO)cc1` registered a composite z-score of 0.0494.

`C=CCNC(=O)[C@@H]1[C@H]2C(=O)O[C@H](c3ccccc3)[C@H](c3ccccc3)N2[C@H](c2ccc(O)cc2)[C@@]12C(=O)N(C(=O)OCCOC)c1ccc(C#CC3(O)CCCCCC3)cc12` yielded a composite z-score of -1.82.

`CN(C)C(=O)[C@@]1(Cc2ccccc2CN=[N+]=[N-])N=C(c2ccc(OCCCO)cc2)O[C@H]1c1ccccc1CN=[N+]=[N-]` registered a composite z-score of -0.687.

On to `O=C1O[C@@H](c2ccccc2)[C@@H](c2ccccc2)N2[C@@H](c3ccc(O)cc3)[C@]3(C(=O)Nc4ccc(C#CC5=CCCCC5)cc43)[C@@H](C(=O)NC[C@H](O)c3ccccc3)[C@H]12`, for which the composite z-score was 1.49.

Compound `CC(C)(C)OC(=O)CC[C@]1(C(=O)NCc2ccccc2)N=C(c2ccc(OCCCO)cc2)O[C@H]1c1ccccc1CN=[N+]=[N-]` showed a composite z-score of 0.133.

`CC(C)C[C@@H]1NC(=O)[C@@H]2C[C@H](C(=O)NCCCCN(C)C)[C@H](c3cccc(OCCO)c3)N2C1=O` yielded a composite z-score of 0.212.
